Measurements taken from paper PMC7862700, “An all-to-all approach to the identification of sequence-specific readers for epigenetic DNA modifications on cytosine”.

Legend:
Test in all cases: DAPPL (digital affinity profiling via proximity ligation, sequencing); 10 mM Tris-HCl pH 7.5, 50 mM NaCl, 1 mM DTT, 4% glycerol, room temperature, 30 min; GST-TFs on glutathione beads, 16-mer random dsDNA library, 0.1% formaldehyde crosslink after washing; high values mean tight binding
[1] = target: T1, FLI1 (Homo sapiens, UniProt Q01543 1-452); conditions: protein: recombinant; tags: N-terminal GST; dsDNA, one strand shown
T1 sequence: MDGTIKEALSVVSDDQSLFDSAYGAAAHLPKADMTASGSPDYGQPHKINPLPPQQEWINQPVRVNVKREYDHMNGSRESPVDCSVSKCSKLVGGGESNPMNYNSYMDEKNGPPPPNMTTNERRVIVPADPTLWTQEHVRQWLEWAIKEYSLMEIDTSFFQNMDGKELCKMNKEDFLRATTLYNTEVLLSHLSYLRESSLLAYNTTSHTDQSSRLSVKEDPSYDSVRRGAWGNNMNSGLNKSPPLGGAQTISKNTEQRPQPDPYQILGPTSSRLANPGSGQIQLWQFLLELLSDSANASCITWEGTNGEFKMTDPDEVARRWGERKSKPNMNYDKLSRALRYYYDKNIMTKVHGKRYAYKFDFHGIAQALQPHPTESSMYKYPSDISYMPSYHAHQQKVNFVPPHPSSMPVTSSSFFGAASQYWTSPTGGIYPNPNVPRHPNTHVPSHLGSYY
Method in brief: (§1)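 Binding signal is each hexamer's read frequency for a factor divided by its frequency in the tag-only sample. The factors were GST-fused human transcription factors from yeast, captured on glutathione beads, DNA-barcoded and pooled with that sample. Pools were incubated with 200 nmole of a random double-stranded 16-mer DNA library in Tris/NaCl/DTT/glycerol buffer at room temperature for 30 min, then washed, crosslinked with 0.1% formaldehyde, proximity-ligated with BsaI/T4 ligase (1 h, 37 °C), PCR-amplified and sequenced on an Illumina NextSeq500.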

[2] = target: T2, ELK1 (Homo sapiens, UniProt P19419 1-428); conditions: protein: recombinant; tags: N-terminal GST; dsDNA, one strand shown
T2 sequence: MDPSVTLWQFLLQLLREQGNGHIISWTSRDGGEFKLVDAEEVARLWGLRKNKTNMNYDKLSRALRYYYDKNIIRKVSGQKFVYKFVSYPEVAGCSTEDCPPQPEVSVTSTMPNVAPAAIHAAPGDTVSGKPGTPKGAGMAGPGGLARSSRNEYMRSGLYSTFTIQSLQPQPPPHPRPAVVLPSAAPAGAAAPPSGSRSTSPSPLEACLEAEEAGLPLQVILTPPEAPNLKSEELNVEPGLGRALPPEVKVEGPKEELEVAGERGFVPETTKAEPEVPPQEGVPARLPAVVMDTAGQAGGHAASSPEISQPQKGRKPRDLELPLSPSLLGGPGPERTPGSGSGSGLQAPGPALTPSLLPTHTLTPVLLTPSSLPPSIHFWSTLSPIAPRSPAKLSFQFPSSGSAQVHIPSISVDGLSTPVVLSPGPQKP
Method in brief: as §1

[3] = target: T3, GABPA (Homo sapiens, UniProt Q06546 1-454); conditions: protein: recombinant; tags: N-terminal GST; dsDNA, one strand shown
T3 sequence: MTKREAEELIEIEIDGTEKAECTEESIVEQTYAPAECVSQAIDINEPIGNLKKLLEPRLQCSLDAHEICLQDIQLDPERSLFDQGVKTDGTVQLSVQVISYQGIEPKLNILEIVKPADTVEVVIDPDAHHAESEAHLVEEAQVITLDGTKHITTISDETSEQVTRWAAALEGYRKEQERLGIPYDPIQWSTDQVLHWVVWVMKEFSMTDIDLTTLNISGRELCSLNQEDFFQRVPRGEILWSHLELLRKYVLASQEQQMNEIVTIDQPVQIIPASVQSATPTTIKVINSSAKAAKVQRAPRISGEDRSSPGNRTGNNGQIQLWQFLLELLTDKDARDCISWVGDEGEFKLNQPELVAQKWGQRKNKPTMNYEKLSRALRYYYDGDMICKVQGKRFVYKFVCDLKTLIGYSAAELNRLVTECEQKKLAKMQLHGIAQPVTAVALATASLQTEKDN
Method in brief: as §1

[4] = target: T4, ERG (Homo sapiens, UniProt P11308 1-479); conditions: protein: recombinant; tags: N-terminal GST; dsDNA, one strand shown
T4 sequence: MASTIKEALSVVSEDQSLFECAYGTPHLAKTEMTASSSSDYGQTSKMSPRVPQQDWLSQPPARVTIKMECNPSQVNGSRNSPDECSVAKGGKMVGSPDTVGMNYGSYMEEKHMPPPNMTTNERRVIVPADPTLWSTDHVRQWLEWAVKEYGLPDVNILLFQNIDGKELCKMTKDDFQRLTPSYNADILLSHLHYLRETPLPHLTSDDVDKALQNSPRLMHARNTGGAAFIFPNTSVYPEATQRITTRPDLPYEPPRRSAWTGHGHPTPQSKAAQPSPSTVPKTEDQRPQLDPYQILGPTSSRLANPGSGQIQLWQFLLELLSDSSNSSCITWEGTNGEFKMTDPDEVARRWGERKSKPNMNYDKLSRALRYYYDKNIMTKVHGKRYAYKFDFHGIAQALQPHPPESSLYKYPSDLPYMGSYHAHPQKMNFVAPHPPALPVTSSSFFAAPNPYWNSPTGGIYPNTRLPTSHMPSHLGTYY
Method in brief: as §1

[5] = target: ELF1 (Homo sapiens, UniProt P32519 1-619); conditions: protein: recombinant; tags: N-terminal GST; dsDNA, one strand shown
Chain of ELF1 (P32519 whole entry): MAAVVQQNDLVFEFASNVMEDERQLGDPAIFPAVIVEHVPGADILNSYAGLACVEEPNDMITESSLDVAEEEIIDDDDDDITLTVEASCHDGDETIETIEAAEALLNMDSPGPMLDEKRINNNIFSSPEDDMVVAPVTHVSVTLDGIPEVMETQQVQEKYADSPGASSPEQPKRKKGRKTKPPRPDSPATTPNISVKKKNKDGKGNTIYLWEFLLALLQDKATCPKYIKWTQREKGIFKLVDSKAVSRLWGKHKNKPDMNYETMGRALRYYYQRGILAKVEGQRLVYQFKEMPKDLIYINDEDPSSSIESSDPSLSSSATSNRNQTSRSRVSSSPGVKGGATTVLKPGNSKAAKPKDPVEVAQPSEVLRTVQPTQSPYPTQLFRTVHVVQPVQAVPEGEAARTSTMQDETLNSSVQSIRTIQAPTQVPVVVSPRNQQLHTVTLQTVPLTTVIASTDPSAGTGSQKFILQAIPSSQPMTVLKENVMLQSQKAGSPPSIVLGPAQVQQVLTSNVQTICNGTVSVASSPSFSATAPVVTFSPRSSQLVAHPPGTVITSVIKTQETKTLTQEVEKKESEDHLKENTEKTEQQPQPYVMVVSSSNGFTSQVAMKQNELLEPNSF
Method in brief: as §1

[6] = target: T5, EHF (Homo sapiens, UniProt Q9NZC4 1-300); conditions: protein: recombinant; tags: N-terminal GST; dsDNA, one strand shown
T5 sequence: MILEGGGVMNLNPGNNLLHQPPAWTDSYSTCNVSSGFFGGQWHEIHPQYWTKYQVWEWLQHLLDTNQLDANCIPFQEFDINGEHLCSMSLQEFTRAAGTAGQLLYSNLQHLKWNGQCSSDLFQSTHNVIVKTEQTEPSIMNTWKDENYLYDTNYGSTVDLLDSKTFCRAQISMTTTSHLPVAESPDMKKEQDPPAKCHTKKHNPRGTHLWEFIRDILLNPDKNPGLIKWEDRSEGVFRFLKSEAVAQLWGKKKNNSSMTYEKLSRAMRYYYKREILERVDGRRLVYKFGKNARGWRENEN
Method in brief: as §1

[7] = target: SPI1 (Homo sapiens, UniProt P17947 1-270); conditions: protein: recombinant; tags: N-terminal GST; dsDNA, one strand shown
Method in brief: as §1

[8] = target: SPIB (Homo sapiens, UniProt Q01892 1-262); conditions: protein: recombinant; tags: N-terminal GST; dsDNA, one strand shown
Chain of SPIB (Q01892 whole entry): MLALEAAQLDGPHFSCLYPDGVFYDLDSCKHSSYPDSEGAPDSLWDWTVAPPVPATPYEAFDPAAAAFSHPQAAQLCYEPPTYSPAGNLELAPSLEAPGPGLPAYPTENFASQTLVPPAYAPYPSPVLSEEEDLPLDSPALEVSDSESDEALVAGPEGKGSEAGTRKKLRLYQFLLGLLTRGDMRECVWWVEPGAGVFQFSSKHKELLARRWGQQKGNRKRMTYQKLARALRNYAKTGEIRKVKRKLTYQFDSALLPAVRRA
Method in brief: as §1

[9] = target: T6, ELK3 (Homo sapiens, UniProt P41970 1-407); conditions: protein: recombinant; tags: N-terminal GST; dsDNA, one strand shown
T6 sequence: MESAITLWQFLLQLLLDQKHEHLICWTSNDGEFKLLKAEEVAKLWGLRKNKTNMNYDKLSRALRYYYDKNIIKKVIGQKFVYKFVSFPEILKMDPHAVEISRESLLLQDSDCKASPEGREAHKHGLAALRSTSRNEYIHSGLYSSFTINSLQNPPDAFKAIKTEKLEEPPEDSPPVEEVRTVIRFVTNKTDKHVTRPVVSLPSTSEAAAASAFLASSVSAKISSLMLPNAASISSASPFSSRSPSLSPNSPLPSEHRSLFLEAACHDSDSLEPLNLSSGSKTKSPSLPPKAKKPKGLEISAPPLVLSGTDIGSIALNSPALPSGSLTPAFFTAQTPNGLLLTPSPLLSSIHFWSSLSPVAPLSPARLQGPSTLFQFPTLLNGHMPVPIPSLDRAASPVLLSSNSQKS
Method in brief: as §1

[10] = target: T7, FEV (Homo sapiens, UniProt Q99581 1-238); conditions: protein: recombinant; tags: N-terminal GST; dsDNA, one strand shown
T7 sequence: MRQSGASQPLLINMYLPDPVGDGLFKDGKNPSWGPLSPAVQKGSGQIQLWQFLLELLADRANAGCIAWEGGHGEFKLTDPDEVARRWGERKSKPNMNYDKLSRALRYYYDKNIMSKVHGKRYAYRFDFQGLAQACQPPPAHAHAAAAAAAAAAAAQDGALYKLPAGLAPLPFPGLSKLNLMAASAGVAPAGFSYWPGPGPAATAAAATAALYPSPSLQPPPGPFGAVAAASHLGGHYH
Method in brief: as §1

[11] = target: ETV5 (Homo sapiens, UniProt P41161 1-510); conditions: protein: recombinant; tags: N-terminal GST; dsDNA, one strand shown
Chain of ETV5 (P41161 whole entry): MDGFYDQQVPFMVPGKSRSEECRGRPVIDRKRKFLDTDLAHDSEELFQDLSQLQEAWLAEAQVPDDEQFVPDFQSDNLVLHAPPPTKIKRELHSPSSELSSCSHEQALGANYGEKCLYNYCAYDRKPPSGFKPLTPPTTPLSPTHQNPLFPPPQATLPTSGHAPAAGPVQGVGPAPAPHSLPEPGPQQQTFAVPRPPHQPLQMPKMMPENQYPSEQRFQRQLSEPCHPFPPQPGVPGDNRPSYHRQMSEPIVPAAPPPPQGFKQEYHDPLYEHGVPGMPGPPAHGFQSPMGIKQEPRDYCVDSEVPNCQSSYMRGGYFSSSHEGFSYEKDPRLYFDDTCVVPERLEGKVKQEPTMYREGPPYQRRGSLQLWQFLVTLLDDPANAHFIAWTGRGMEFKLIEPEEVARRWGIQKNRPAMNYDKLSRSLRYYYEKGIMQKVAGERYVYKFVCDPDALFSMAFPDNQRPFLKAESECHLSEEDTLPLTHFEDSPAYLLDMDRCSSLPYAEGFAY
Method in brief: as §1

[12] = target: HSF1 (Homo sapiens, UniProt Q00613 1-529); conditions: protein: recombinant; tags: N-terminal GST; chain copies: 3; dsDNA, one strand shown
Chain of HSF1 (Q00613 whole entry): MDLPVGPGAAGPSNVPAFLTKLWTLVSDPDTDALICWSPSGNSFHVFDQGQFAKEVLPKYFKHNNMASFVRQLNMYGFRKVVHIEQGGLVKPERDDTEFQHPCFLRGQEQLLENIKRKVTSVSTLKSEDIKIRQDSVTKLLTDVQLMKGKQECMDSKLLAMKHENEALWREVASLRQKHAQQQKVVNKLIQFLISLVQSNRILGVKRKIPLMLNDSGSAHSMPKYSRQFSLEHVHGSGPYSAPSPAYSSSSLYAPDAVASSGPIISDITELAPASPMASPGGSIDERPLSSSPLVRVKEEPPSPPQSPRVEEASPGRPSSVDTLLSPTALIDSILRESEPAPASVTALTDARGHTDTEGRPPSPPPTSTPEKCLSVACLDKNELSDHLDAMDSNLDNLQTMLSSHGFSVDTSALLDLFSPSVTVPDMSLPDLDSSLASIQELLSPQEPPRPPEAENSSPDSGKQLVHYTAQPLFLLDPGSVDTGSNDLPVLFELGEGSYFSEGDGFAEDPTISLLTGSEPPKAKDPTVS
Method in brief: as §1

[13] = target: T8, SPIC (Homo sapiens, UniProt Q8N5J4 1-248); conditions: protein: recombinant; tags: N-terminal GST; dsDNA, one strand shown
T8 sequence: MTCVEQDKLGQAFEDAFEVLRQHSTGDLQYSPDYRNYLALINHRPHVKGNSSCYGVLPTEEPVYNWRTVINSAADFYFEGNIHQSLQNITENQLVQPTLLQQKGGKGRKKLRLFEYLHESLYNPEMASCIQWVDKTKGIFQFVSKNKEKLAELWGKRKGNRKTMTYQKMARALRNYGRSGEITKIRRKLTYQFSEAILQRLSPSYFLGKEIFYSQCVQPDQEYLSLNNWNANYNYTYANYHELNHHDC
Method in brief: as §1

[14] = target: ELF4 (Homo sapiens, UniProt Q99607 1-663); conditions: protein: recombinant; tags: N-terminal GST; dsDNA, one strand shown
Chain of ELF4 (Q99607 whole entry): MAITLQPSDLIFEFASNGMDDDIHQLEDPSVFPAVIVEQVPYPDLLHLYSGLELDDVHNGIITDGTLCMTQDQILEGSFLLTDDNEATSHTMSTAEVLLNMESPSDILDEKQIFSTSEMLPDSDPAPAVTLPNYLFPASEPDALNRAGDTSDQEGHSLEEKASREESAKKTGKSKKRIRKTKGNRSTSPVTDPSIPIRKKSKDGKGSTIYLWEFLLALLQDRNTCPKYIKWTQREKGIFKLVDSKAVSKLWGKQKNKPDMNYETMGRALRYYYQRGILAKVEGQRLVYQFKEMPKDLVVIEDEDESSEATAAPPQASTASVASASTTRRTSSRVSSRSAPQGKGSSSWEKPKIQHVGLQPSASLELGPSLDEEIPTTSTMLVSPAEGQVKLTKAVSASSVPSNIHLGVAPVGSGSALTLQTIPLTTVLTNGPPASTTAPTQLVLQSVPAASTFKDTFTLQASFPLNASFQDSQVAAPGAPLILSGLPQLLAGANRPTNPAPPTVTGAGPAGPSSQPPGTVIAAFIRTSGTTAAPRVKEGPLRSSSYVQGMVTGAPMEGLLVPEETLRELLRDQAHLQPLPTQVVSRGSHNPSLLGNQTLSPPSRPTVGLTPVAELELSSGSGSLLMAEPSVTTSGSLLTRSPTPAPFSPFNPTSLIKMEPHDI
Method in brief: as §1

[15] = target: T9, ELK4 (Homo sapiens, UniProt P28324-2 1-405); conditions: protein: recombinant; tags: N-terminal GST; dsDNA, one strand shown
T9 sequence: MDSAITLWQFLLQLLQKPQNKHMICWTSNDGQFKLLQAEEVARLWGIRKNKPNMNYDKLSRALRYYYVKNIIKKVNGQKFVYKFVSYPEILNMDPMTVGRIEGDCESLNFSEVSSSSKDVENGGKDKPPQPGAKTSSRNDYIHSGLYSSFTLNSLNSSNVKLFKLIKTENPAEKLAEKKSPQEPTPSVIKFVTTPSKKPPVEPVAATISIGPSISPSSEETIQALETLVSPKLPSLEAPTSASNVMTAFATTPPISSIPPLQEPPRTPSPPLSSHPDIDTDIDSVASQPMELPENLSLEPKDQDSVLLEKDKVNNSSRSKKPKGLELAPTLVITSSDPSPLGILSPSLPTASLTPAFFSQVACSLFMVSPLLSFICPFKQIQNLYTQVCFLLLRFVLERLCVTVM
Method in brief: as §1

[16] = target: T10, ETV2 (Homo sapiens, UniProt O00321 1-342); conditions: protein: recombinant; tags: N-terminal GST; dsDNA, one strand shown
T10 sequence: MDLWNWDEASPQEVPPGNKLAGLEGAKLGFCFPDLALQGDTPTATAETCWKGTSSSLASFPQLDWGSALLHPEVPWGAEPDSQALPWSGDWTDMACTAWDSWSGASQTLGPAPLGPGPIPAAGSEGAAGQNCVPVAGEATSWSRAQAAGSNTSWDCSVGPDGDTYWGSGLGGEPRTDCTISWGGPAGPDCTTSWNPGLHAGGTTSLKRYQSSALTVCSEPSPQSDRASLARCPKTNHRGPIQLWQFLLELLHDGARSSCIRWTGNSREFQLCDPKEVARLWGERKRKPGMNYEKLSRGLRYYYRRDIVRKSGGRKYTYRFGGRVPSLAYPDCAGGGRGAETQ
Method in brief: as §1

[17] = target: T11, ELF3 (Homo sapiens, UniProt P78545 1-371); conditions: protein: recombinant; tags: N-terminal GST; dsDNA, one strand shown
T11 sequence: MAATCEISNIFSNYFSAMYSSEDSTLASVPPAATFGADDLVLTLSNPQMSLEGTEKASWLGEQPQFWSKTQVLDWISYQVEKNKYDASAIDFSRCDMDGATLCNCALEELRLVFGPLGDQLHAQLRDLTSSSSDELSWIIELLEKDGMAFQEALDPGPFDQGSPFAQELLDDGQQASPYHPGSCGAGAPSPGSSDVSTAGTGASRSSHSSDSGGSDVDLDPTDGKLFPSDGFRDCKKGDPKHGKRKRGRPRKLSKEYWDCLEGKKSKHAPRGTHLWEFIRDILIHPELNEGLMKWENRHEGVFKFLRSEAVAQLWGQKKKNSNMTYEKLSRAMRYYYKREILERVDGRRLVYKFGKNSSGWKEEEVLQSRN
Method in brief: as §1

[18] = target: CRX (Homo sapiens, UniProt O43186 1-299); conditions: protein: recombinant; tags: N-terminal GST; dsDNA, one strand shown
Chain of CRX (O43186 whole entry): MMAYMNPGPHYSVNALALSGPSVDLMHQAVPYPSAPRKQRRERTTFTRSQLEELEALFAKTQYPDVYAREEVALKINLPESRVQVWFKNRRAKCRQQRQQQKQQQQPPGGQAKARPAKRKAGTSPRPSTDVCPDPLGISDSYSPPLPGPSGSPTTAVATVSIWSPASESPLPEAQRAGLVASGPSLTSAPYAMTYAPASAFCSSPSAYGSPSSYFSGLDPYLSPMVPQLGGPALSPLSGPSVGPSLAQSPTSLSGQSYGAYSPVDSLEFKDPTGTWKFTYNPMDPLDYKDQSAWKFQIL
Method in brief: as §1

[19] = target: ETV1 (Homo sapiens, UniProt P50549 1-477); conditions: protein: recombinant; tags: N-terminal GST; dsDNA, one strand shown
Chain of ETV1 (P50549 whole entry): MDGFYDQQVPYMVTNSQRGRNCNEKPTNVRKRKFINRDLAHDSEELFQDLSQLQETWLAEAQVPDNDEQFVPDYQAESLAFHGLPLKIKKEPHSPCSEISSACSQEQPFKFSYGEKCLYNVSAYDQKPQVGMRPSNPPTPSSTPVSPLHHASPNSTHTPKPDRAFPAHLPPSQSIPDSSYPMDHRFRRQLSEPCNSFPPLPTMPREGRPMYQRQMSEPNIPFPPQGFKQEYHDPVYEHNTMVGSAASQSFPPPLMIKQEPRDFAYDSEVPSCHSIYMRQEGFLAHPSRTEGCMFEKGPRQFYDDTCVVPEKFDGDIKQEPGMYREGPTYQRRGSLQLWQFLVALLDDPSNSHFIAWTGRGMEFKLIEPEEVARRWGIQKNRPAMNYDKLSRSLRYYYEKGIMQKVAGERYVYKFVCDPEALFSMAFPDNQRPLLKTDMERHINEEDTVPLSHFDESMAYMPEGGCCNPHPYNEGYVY
Method in brief: as §1

In the case of TGTCCT, the binding signal [1] is reported as 1.37 fold enrichment (6-mer frequency, TF over GST control), the binding signal [2] is reported as 1.38 fold enrichment (6-mer frequency, TF over GST control) and the binding signal [3] is reported as 1.58 fold enrichment (6-mer frequency, TF over GST control). For the same sequence, the binding signal [4] was 1.38 fold enrichment (6-mer frequency, TF over GST control), the binding signal [5] was 1.5 fold enrichment (6-mer frequency, TF over GST control) and the binding signal [6] was 1.52 fold enrichment (6-mer frequency, TF over GST control). For the same sequence, the binding signal [7] was 1.44 fold enrichment (6-mer frequency, TF over GST control), the binding signal [8] was 1.54 fold enrichment (6-mer frequency, TF over GST control) and the binding signal [9] was 1.41 fold enrichment (6-mer frequency, TF over GST control). For the same sequence, the binding signal [10] was 1.45 fold enrichment (6-mer frequency, TF over GST control), the binding signal [11] was 1.56 fold enrichment (6-mer frequency, TF over GST control) and the binding signal [12] was 1.06 fold enrichment (6-mer frequency, TF over GST control). The binding signal [13] was 1.53 fold enrichment (6-mer frequency, TF over GST control), the binding signal [14] was 1.4 fold enrichment (6-mer frequency, TF over GST control) and the binding signal [15] was 1.28 fold enrichment (6-mer frequency, TF over GST control). The binding signal [16] was 1.67 fold enrichment (6-mer frequency, TF over GST control), the binding signal [17] was 1.46 fold enrichment (6-mer frequency, TF over GST control) and the binding signal [18] was 1.12 fold enrichment (6-mer frequency, TF over GST control). The binding signal [19] was 1.55 fold enrichment (6-mer frequency, TF over GST control).
